BaF3 tox: counter-screen for JAK2V617F inhibitors: parental Ba/F3 viability inhibitors; CellTiter-Glo ATP luminescence; inhibition, % at 5.6 µM; 220,000 tested, 1.1% active; AID 1486;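 active = inhibition above a per-campaign cutoff, the mean inhibition of all tested compounds plus 3 SD, cut at about 27% in these data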;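 note: 0% = DMSO wells and 100% = JAK Inhibitor I control wells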
KLF5 inhibitor: kruppel-like factor 5 inhibition; AID 1700; 290,000 tested, 0.23% active; inhibition, % at 5 µM; DLD-1 KLF5 promoter-luciferase reporter, luminescence;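 active = inhibition above a per-plate limit of that plate's mean compound inhibition plus 3 SD, cut at about 60% in these data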;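 note: 0% = DMSO wells and 100% = LY294002 at 200 µM; higher means less KLF5 promoter-driven luciferase light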
aSyn UTR inh: 5' untranslated region of α-synuclein, MLPCN primary screen; alpha-synuclein 5'UTR reporter, inhibitor activity; inhibition, % (tested at 7.5 µM); 300,000 tested, 0.82% active; in the data active = inhibition above about 60%;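 note: H4 neuroglioblastoma cells stably carrying SNCA 5'UTR luciferase fusion; 0% = DMSO wells and 100% = positive control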
APP transl inh: APP translation inhibition. SH-SY5Y APP 5'UTR-luciferase reporter, luminescence. inhibition, % at 2 µM. 190,000 tested, 0.82% active. AID 1285;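 active = inhibition above a set limit, derived from the sample mean plus 3 SD, cut at about 45% in these data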
IEC-6 tox: counter-screen for KLF5 inhibitors: cytotoxicity in IEC-6 cells; 290,000 tested, 0.78% active; IEC-6 cytotoxicity, luminescence viability; inhibition, % at 5 µM; in the data active = inhibition above about 22%;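 note: 0% = plate median of test compound wells and 100% = cytotoxic reference compound wells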
Ba/F3 V617F tox: reduce viability of Ba/F3 cells dependent on JAK2V617F. Ba/F3 EpoR-JAK2V617F viability, ATP luminescence. 220,000 tested, 1.1% active. inhibition, % at 5.6 µM. AID 1446;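 active = inhibition above the campaign mean plus 3 SD over all tested compounds, cut at about 24% in these data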;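 note: cytokine-independent growth of Ba/F3 cells driven by EpoR plus mutant JAK2; 0% = DMSO-treated cells and 100% = JAK inhibitor I control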
Starred values were filed as active, the others as inactive; ? = inconclusive; . = not tested or not shown. In the library only some 2.2% were active in any assay of this set; here they are far more common.

SMILES	BaF3 tox	KLF5 inhibitor	aSyn UTR inh	APP transl inh	IEC-6 tox	Ba/F3 V617F tox
CC(C)COCc1ccc(O)c2ncccc12	6	-15	96*	6	-2	-1
Cc1ccn2cc(-c3ccc(Br)cc3)nc2c1	3	-44	63*	.	7	0
Cc1cc(C(=O)N/N=C/c2c(C)[nH]n(-c3ccccc3)c2=O)n[nH]1	.	-37	21	.	1	.
O=C(N/N=C/c1ccc(O)cc1)c1cc(-c2ccccc2)nc2ccccc12	.	-14	14	.	2	.
COc1ccc(OC)c(NC(=O)c2cc(S(=O)(=O)N3CCCC3)cn2C)c1	.	-12	11	.	1	.
COc1ccc(NC(=O)CSc2nnc(-c3ccncc3)o2)c([N+](=O)[O-])c1	.	-86	-13	.	-4	.
CC(C)c1ccc(/C=C2\SC(=S)N(CCC(=O)NCCCn3ccnc3)C2=O)cc1	.	16	98*	.	-4	.
CC(=O)c1cn(CC(=O)Nc2c(C)cccc2C)c2ccccc12	43*	3	8	13	6	33*
CCC(C(=O)NC(C)(C)C)N(Cc1ccc(F)cc1)C(=O)c1snc(C(N)=O)c1N (configuration not stated)	.	-8	-5	.	-2	.
CC12CC3CC(C)(C1)CC(C(=O)N1CCN(C(=O)c4ccco4)CC1)(C3)C2	.	-30	7	.	7	.
CCOc1cccc2sc(N(CCCN(C)C)C(=O)c3ccc(S(=O)(=O)N(CC)Cc4ccccc4)cc3)nc12	.	-12	71*	.	-6	.
Cc1cc(=O)n(-c2ccc(C(=O)O)cc2)[nH]1	6	-8	4	8	-8	2
CC1C/C(=C\c2cccnc2)C(=O)/C(=C/c2cccnc2)C1 (configuration not stated)	-5	20	.	96*	14	7
Cc1ccc(N(C(=O)CNC(=O)c2ccco2)C(C(=O)NCC2CCCO2)c2ccccc2)c(C)c1 (configuration not stated)	.	-34	11	.	-5	.
CCOc1ccc(Br)cc1S(=O)(=O)N1CC(C)OC(C)C1 (configuration not stated)	3	-9	19	-16	4	-4
O=c1oc2ccccc2c(Nc2cccc3ccccc23)c1[N+](=O)[O-]	6	20	18	1	10	0
N#CC1=C2SCN(c3ccccc3)CN2C(=O)CC1c1cccs1 (configuration not stated)	1	0	-11	16	2	0
CCN1CCN(CCCNC(=O)c2ccc(NC(=O)C3=C(C)OCCS3)cc2)CC1	.	-28	20	.	2	.
COc1ccc(N2CCc3c(C)nc4c(OC)cc(OC)cc4c32)cc1	6	-43	7	-9	8	5
Cc1ccccc1NC(=O)/C=C/c1ccc([N+](=O)[O-])s1	55*	2	-80	90*	14	80*
COc1ccc(C(=O)C[n+]2cc(-c3ccc(OC)cc3)n3c2CCCC3)cc1	64*	3	5	-16	5	65*
Cc1ccc(N=Nc2ccc(O)cc2)c(Br)c1	.	-106	-43	.	7	.
COc1ccccc1C(=O)N/C(=C\c1cn(S(=O)(=O)N(C)C)c2ccccc12)C(=O)N1CCCCC1	.	-14	-1	.	0	.
O=c1cc(CSc2ccc(Cl)cc2)nc(-c2ccccc2)[nH]1	6	2	-1	18	0	-1
C/C(=N\NC(=O)c1ccc(NS(=O)(=O)c2cccs2)cc1)c1ccncc1	9	-14	2	-10	3	3
SMILES	BaF3 tox	KLF5 inhibitor	aSyn UTR inh	APP transl inh	IEC-6 tox	Ba/F3 V617F tox
COc1ccc(Cl)cc1NC(=O)C/C(C)=N/NC(=O)COc1ccc(C)cc1	.	-1	1	.	1	.
CCOC(=O)c1cnc(-n2nc(C)cc2C)nc1NNc1cc(-c2ccccc2)nc(C)n1	6	-17	93*	56*	4	1
CC1(C)Oc2cc3oc(-c4cc(O)cc(O)c4)cc3cc2CC1O (configuration not stated)	.	.	97*	.	.	.
O=C(Nc1nnc(-c2ccc3c(c2)CCCC3)o1)c1c(F)cccc1F	61*	-8	-5	-7	1	-3
CCOC(=O)c1ccc2c(c1)n(CCO)c(C)[n+]2CC	6	-24	14	7	-1	1
O=C(CCOc1ccccc1)Nc1ccnn1C1CCN(C(=O)CCC(F)(F)F)CC1	.	-32	-17	.	1	.
CC1CCC(NC(=O)CNC(=O)Cc2cccc3ccccc23)CC1 (configuration not stated)	.	-34	5	.	-2	.
CC(=O)c1ccc(N2CCN(C(=S)Nc3cccc(F)c3)CC2)cc1	30*	-16	12	-8	-3	41*
COc1ccc(CC2(CO)CCN(CC3=Cc4cc(Cl)ccc4OC3)CC2)cc1	39*	-12	-1	14	-1	37*
CC(C)C(=O)NC(=S)/C=C1/N(C)c2ccccc2C1(C)C	57*	-13	-11	-2	-6	30*
CCN(Cc1ccc(C#CCCO)cc1)CC1CCCN(CCc2cccc(F)c2)C1 (configuration not stated)	.	-4	-35	.	11	.
CCOc1ccc2nc(NC(=O)c3ccccn3)sc2c1	3	-34	80*	.	13	5
Cc1nc(Nc2nc3ccccc3o2)nc2c1CCC2	5	48	71*	-125	5	0
Cc1nc2ccc([N+](=O)[O-])cc2nc1C	2	-14	-33	-4	14	5
Cc1n(CC(=O)c2ccc(F)cc2)c2ccccc2[n+]1C	28*	-19	6	6	5	15
COCCN=c1scc(-c2cccs2)n1/N=C/c1ccc(O)c(O)c1O	2	-34	67*	11	-1	1
COc1ccc2cc3[n+](cc2c1OC)CCc1cc2c(cc1-3)OCO2	63*	3	-12	17	-10	72*
COC(=O)c1ccc(OC(C)C(=O)c2ccc(C)cc2)cc1 (configuration not stated)	6	-31	-4	-6	-5	0
CCOP(=O)(/C(C#N)=C(\C)O)c1ccccc1 (configuration not stated)	81*	-17	-3	-8	1	7
O=C(Nc1ccc(N2CCOCC2)cc1)c1cnsn1	6	16	106*	-24	-2	-2
CCOc1ccc(NC(=O)CN(C)C(=O)c2ccccc2SCc2c(C)noc2C)cc1OCC	.	.	3	.	.	.
CCN(CC)c1ccc(/C=N/NC(=O)Cc2cccs2)c(O)c1	8	-19	?	64*	7	1
C[n+]1c2n(c3ccccc31)N=C(c1ccccc1)CS2	68*	-40	-48	-2	4	91*
O=C(CCNC(=O)C1CCN(S(=O)(=O)c2ccc(F)cc2)CC1)NCc1cccc(Cl)c1	.	-43	11	.	0	.
CCSc1nnc(NC(=O)c2ccccn2)s1	8	-155	67*	-56	47*	-3
COc1ccc(Nc2nc(-c3cccs3)nc3ccccc23)cc1S(=O)(=O)N1CCOCC1	.	.	-4	.	.	.
Cc1cccc(N2CCN(C(=O)c3cc(S(=O)(=O)N4CCOCC4)cn3C)CC2C)c1 (configuration not stated)	.	-9	-8	.	-3	.
O=C(COC(=O)C1CC(O)CN1S(=O)(=O)c1ccc(Cl)cc1)c1cccc(Cl)c1 (configuration not stated)	3	-3	7	2	-4	0
